# Rows were chosen to be rich in hits. Some 1.5% of all compounds tested hit in one or more screens of this group.
# BLM inh: Bloom syndrome helicase (human) inhibition; AID 2528; recombinant BLM DNA unwinding, fluorescence dequenching; Potency, µM (series often up to 56.1 µM), for inactives: at the top dose activity change, negative = inhibition, usual class: inhibitors; P54132; 0.2% of 350,000 active;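 further: potency means the concentration at half of the fitted maximal effect; plate controls were vehicle for no effect and no enzyme for full effect; nearly all actives have a fitted effect of over 35% in size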
# Target sequence (P54132 whole entry, looked up): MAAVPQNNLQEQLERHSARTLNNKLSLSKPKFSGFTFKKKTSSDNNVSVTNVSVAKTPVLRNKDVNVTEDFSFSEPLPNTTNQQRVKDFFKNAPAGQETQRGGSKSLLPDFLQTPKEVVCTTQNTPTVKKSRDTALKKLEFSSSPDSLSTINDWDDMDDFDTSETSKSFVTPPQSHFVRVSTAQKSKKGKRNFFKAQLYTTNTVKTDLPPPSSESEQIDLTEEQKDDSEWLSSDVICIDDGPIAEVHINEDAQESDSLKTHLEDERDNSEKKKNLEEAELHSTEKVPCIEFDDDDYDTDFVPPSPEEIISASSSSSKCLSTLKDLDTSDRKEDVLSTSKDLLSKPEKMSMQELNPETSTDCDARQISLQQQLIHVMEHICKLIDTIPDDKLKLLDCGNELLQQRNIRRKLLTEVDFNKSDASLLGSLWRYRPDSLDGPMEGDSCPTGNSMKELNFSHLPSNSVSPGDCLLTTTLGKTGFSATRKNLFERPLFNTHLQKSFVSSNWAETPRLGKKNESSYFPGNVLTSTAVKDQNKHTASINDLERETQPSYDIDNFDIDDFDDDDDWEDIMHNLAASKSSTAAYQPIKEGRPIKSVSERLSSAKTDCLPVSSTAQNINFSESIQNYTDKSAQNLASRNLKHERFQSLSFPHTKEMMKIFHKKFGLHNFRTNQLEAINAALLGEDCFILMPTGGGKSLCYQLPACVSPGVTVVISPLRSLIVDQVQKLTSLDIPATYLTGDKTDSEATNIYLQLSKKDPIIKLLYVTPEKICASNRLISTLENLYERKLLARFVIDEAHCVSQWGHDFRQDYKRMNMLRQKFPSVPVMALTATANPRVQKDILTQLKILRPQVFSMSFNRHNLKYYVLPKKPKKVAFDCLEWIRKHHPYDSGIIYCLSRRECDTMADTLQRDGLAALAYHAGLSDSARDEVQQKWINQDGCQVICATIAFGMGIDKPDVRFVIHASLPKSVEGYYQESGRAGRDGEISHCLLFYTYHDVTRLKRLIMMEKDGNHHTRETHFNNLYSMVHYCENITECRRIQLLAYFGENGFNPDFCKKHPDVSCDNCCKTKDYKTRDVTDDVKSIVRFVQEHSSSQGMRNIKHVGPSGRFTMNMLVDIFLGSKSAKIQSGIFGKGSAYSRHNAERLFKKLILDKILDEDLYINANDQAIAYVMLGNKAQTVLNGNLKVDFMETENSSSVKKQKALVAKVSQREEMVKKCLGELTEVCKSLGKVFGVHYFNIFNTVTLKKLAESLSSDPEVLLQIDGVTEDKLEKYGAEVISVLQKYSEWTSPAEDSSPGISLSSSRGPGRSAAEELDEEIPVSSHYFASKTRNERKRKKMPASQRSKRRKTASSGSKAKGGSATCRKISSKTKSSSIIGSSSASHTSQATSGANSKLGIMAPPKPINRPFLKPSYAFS
# FEN1 inhibitor: inhibitors of human flap endonuclease 1; AID 588795; P39748; Potency, µM (titrated, usually from 114 µM), without a hit: top-dose activity change, negative = inhibition, hits mostly inhibitors; 0.35% of 390,000 active; Recombinant FEN1 flap cleavage, fluorescence, 15 min; further: potency means the concentration at half of the fitted maximal effect; nearly all actives have a fitted effect of over 65% in size
#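 Steps: FEN1 (10 nM) dispensed; compound added by pin tool; 15 min at room temperature; substrate added to 50 nM final; reads at 0 min and 15 min; data normalized and fitted (four-parameter Hill).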
# RECQ1 helicase: inhibitors of human RECQ1 DNA helicase; P46063; RECQ1 DNA unwinding, red fluorescence kinetic read; AID 2549; 0.54% of 240,000 active; Potency, µM (top dose mostly 57.3 µM), for the others: top-dose activity, negative = inhibition, usual class: inhibitors;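 further: potency means the concentration at half of the fitted maximal effect; plate controls were vehicle for no effect and no enzyme for full effect; nearly all actives have a fitted effect of over 30% in size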
#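 50 nM RECQ1T1 preincubated 15 min with compound in Tris pH 8.0 buffer with MgCl2, DTT, Tween-20 and 2.5 ug/ml poly(dI-dC); started with 200 nM TAMRA/BHQ-2 forked duplex and 2 mM ATP. Unwinding read as fluorescence (525/598 nm), two reads 2 h apart.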
# APEX1 inh: inhibitors of human APE1 endonuclease; P27695; recombinant APE1, TAMRA/BHQ-2 abasic DNA cleavage fluorescence; Potency, µM (doses to about 65.8 µM), for the others: at the highest dose activity change, negative = inhibition, most hits filed as inhibitors; 0.35% of 350,000 active;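 further: potency means the concentration at half of the fitted maximal effect; plate controls were vehicle for no effect and reference inhibitor for full effect; nearly all actives have a fitted effect of over 55% in size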
#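 0.75 nM APE1 + cpd, 15 min RT; start w/ 50 nM TAMRA/BHQ-2 THF-abasic dsDNA; kinetic fluor 525/598 nm ×3 reads @60 s; Δ(read3−read1); normalized to DMSO and NSC13755 control wells.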
# WRN helicase inh: inhibitors of human WRN helicase. Q14191. Potency, µM (doses to about 114 µM), inactives show at the top dose activity change, negative = inhibition, hits mostly inhibitors. WRN helicase unwinding, fluorescent forked duplex, kinetic. AID 651768. 0.46% of 360,000 active; further: potency means the concentration at half of the fitted maximal effect; nearly all actives have a fitted effect of over 55% in size
#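 WRN at 20 nM final preincubated with compound 15 min at room temperature; reaction started with 100 nM fluorophore/quencher forked duplex oligonucleotide and 2 mM ATP final. Unwinding followed kinetically by red fluorescence (ex 525, em 598 nm).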
# PI5P4Ka inh: inhibitors of human PI5P4K alpha; P48426; PI5P4Kalpha enzyme, ADP-Glo luminescence, 60 min; hits give low values; max response, %; 1.2% of 330,000 active; AID 652105; active means max response of -50% or lower; inconclusive means between -30% and -50%; inactive means -30% or higher; further: value at the top dose of about 77 µM
#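 Compounds were pin-transferred onto PI5P4Kalpha and substrate in HEPES pH 7.4 buffer with EGTA, CHAPS and 5% DMSO. ATP (5 microM final) started the reaction, which ran 60 minutes at room temperature before ADP-Glo detection.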
# * hit, by the source's call; i = inactive; ? = inconclusive; . = not tested or not shown; [ ] = dose if it differs, or a comment. Unless noted, the call rests on the fitted dose curve; in most records, active means well fitted curve in the direction sought with a large enough effect; inconclusive means small, poorly fitted or top-dose-only effect, or another doubt; inactive means no such curve, though single readings can be large; an effect the other way counts as inactive or inconclusive. Unless noted, on the % scale 0 is the no-effect control and ±100 the full control effect.
SMILES,BLM inh,FEN1 inhibitor,RECQ1 helicase,APEX1 inh,WRN helicase inh,PI5P4Ka inh
Cc1ccc(C(=O)Oc2ccc(C(=O)COC(=O)C3CC(=O)N(Cc4ccco4)C3)cc2)cc1 (configuration not stated),-27.9%,-23.6%,-28.8%,31.6µM*,?,?
CC(=O)Oc1ccc(-c2ccc(C(=O)Nc3cccc(S(=O)(=O)N4CCOCC4)c3)cc2)cc1,-9.9%,-4.9%,-7.4%,-5.7%,4.6%,-4.1
Cc1ccc(C)c(NC(=O)CN(CCc2ccccc2)S(=O)(=O)c2ccccc2)c1,-8.2%,89.1µM*,.,.,.,.
COC(=O)c1cc(C)nc2c1C(=O)C(=O)C=C2N1CCOCC1,8.91µM*,-23.2%,.,-8.4%,?,-15.5
Cc1ccsc1C=Nc1ccc(O)cc1,?,-16.5%,?,?,35.5µM*,-51.0*
O=C(Cn1c(=O)oc2cc(S(=O)(=O)NCc3ccccc3)ccc21)Nc1cccc(F)c1,-7.2%,-9.7%,.,.,.,.
O=C(c1ccco1)N1CCC[C@@]2(CCN(C(c3ccccc3)c3ccccc3)C2)C1,-8.5%,.,-12.8%,-3.2%,.,.
O=C(c1ccc(F)cc1)N1CCN(Cc2ccccc2)CC1,-1.4%,-0.8%,.,32.7%,?,-4.9
CCc1nc(SCC(=O)N2CCN(c3ccccc3)CC2)c2c(=O)n(C)c(=O)n(C)c2n1,-4.2%,.,i,18.0%,.,.
CCN(CC)c1ccc(/C=C/C2=C3C=CC=CC3NC=C2)cc1 (configuration not stated),.,15.8µM*,.,.,.,.
CC(C)CCNC(=O)NC(=O)COC(=O)/C=C/c1cc(Br)ccc1F,1.3%,3.1%,-2.5%,0.9%,?,-61.9*
O=C(N/N=C/c1ccc(O)c(Br)c1)c1cc2c(ccc3ccccc32)o1,-2.9%,14.8%,.,-18.0%,-3.8%,?
N#CC1=C(N)Oc2n[nH]c(-c3cccs3)c2C1c1cccs1 (configuration not stated),-2.1%,1.4%,i,-4.0%,-20.8%[57.1 µM],-53.3*
CCOc1ccc(CNC(=O)c2cccn2-c2nnc(N3CCCCC3)s2)cc1OC,-4.0%,11.9%,.,.,.,.
CC1CCN(S(=O)(=O)c2ccc3c(c2)CCC(=O)N3CC(=O)Nc2cccc(C#N)c2)CC1,-10.9%,5.7%,.,4.74µM*,.,.
COc1cc(-c2cc(-c3ccc(O)cc3)nc(N)c2C#N)ccc1O,4.1%,?,-0.4%,9.5%,-22.4%,-50.7*
COc1ccc(Nc2cc(O)c3ncccc3c2)cc1,.,.,.,7.6%,.,.
CCc1ccc(S(=O)(=O)/N=C2\C=C(Nc3ccc(O)cc3)C(=O)c3ccccc32)cc1,-28.0%,-15.3%,.,2.0%,-11.9%[11.6 µM],?
Cc1ccccc1NC(=O)Cn1nc(C(=O)O)c2ccccc2c1=O,-0.5%,3.3%,.,35.0%,-3.7%,-0.7
CC1Cc2ccccc2N1C(=O)COC(=O)c1ccco1 (configuration not stated),.,.,.,.,0.4%,2.1
Cc1cc(-c2[nH]nc3c2C(c2ccsc2)C(C#N)=C(N)O3)c(C)s1 (configuration not stated),-15.3%,2.4%,-6.2%,9.0%,-23.1%[57.1 µM],-52.3*

# High-throughput results (PubChem)
